# Bioassay records from PubChem.
# Tg IFNy HTS = inhibitors of Toxoplasma gondii growth with IFN-gamma; 3.8% of 69,000 active; Toxoplasma gondii growth in IFN-gamma-treated host cells; active compounds read low; activity change, negative = inhibition, % (no concentration beside the values); in the data active = activity change below about -70%, passing the limit was not always enough;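 note: host cells are HeLa cells infected with Toxoplasma gondii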
# * hit, by the source's call; i = inactive; ! = not confirmed by another sample. Only a selection was taken, and hits are over-represented in it overall.
SMILES,Tg IFNy HTS
c1cc(-c2ccc(-c3ncnc4ccsc34)cc2)[nH]n1,-82.3*
O=C(CCc1ccccc1)Nc1ccc(Cl)cn1,-54.3
COCCN1C(=O)N(CCc2ccccc2)C(=O)C12CCN(Cc1cccc3cccnc13)CC2,24.9
NCC(=O)Nc1ccc(-c2cccc(C(F)(F)F)c2)cc1F,-57.3
COc1ccc2c3c([nH]c2c1)C1(NCC3)C(=O)Nc2ccccc21 (centres undefined),38.2
CSc1ccc(C(=O)C2CCCN(S(=O)(=O)c3ccccc3)C2)cc1 (centres undefined),-29.6
COC(C)(C)C(=O)N1CCCC1c1ccc(Cc2cccc(C(F)(F)F)c2)cn1 (centres undefined),2.6
COc1ccc2[nH]c(C(=O)NCCc3ccccn3)c(C)c2c1,423.3
CCN1CC(NC(=O)CNS(=O)(=O)c2ccc(F)cc2C)CC1=O (centres undefined),5.8
CN(C)c1cc(C(=O)Nc2ccccc2OCC2CCCCO2)ccn1 (centres undefined),-8.1
COc1cccc(N2CCN(C(=O)CC3Nc4c5ccccc5nc(=S)n4C3=O)CC2)c1 (centres undefined),8.0
CCOc1cccc(C2c3[nH]c4ccccc4c3CCN2C(=O)c2ccccc2OC)c1 (centres undefined),-105.1*
COCCNC(=O)c1nc(Nc2cccc(C)c2)c2ccccc2n1,-32.6
Cc1ccc(/C=C2\CNC/C(=C\c3ccc(C)cc3)C2=O)cc1,-85.9*
COc1cc(CN(Cc2ccccc2)CC2CCCO2)cc(OC)c1OC (centres undefined),1.4
COc1cccc(COC2CN(Cc3ccccn3)C(=O)CN(C(=O)c3c(F)cccc3Cl)C2)c1 (centres undefined),-5.2
COc1ccc2c(c1)OCC(Cc1ccc(OC)c(O)c1)C2=O (centres undefined),-75.2*
Cc1sc(NC(=O)CN(Cc2ccccc2)C(=O)c2ccccc2)c(C(N)=O)c1C,3.6
CC12CN3CC(C)(CN(C1)C3(C)CSc1c[nH]c3ccccc13)C2=O (centres undefined),17.2
COc1cccc(C#Cc2ccc3c(c2)O[C@H](CN(C)C(=O)CN2CCOCC2)[C@H](C)CN([C@H](C)CO)S3(=O)=O)c1,5.8
C[C@@H]1CCCCO[C@@H](CN(C)C(=O)c2ccncc2)[C@@H](C)CN([C@H](C)CO)C(=O)c2cc(NS(=O)(=O)c3cccs3)ccc2O1,11.8
COc1cccc(NC(=O)Nc2ccc3c(c2)C(=O)N(C)C[C@@H](OC)[C@@H](C)CN[C@H](C)CO3)c1,-26.4
COCCN1CCc2ncnc(-c3cnn(C)c3)c2CC1,6.5
Cc1cc(C)n(Cc2nc(-c3ccc(NC(=O)c4ccc(F)c(F)c4)cc3)oc2C)n1,45.3
Cc1ccc(Nc2nc(-c3nnc(-c4ccc(C)cc4)o3)nc3ccccc23)cc1,41.7
SMILES,Tg IFNy HTS
Cc1ccc2[nH]c(=O)cc(C(=O)N3CCN(C)C4(CCN(C)CC4)C3)c2c1,1.2
CCCNC(=O)Cn1ncc2c(N3CCN(c4ccccn4)CC3)ncnc21,44.5
CN(C)C(=O)N1C[C@H]2CCC[C@]2(COc2ccccn2)C1,i
CCOc1cccc(-c2noc(-c3nnn(Cc4nc(-c5ccc(C)cc5)oc4C)c3C)n2)c1,7.4
CCOc1cccc(C2c3[nH]c4ccccc4c3CCN2C(=O)c2cccc(OC)c2)c1 (centres undefined),-103.5*
CC(C)CN1CCn2cc(C(=O)N3CCN(c4ccc(F)cc4)CC3)nc2C1,5.2
COc1ccc(-c2nc(Cc3noc(-c4ccccc4F)n3)c(C)o2)cc1,-113.2*
Cc1ccc(-c2nc(CN3C(=O)C(O)(c4ccccc4)c4ccccc43)c(C)o2)cc1 (centres undefined),-65.3
COc1ccccc1-c1nc(Cc2noc(-c3ccc(F)cc3)n2)c(C)o1,22.9
CNC(=O)Cn1cc(-c2cccc3ccnn23)cn1,3.4
O=C(c1ccc(Br)cc1)N1CCc2c([nH]c3ccccc23)C1c1ccc(Cl)cc1 (centres undefined),-94.9*
COc1ccc(C2(C(=O)N3CCCC(N(C)C)CC3)CCCC2)cc1 (centres undefined),4.8
Cc1nc(-c2ccccn2)nc(N(C)c2ccccc2)c1Cl,-101.0*
COc1ccc(-c2[nH]ncc2CN2CCN(C)CC2)cc1,62.1
Cc1cn(-c2cc(NC(=O)c3ccc(C)c(Nc4nccc(-c5cccnc5)n4)c3)cc(C(F)(F)F)c2)cn1,-76.6*!
Cc1oc(-c2cccc(Cl)c2)nc1CN1CCCC(C(=O)NC2CCCCCC2)C1 (centres undefined),-56.1
Cc1noc(C)c1CCNc1ncc2c(n1)c1ccc(Cl)cc1n1ccnc21,-72.5*
Cc1nn(C)cc1C(C)NC(=O)c1cccc(OCc2c(C)noc2C)c1 (centres undefined),31.7
Cc1ccccc1CNC(=O)Cn1ncc2c(N3CCC(C)CC3)ncnc21,7.4
CCn1c(CNc2nc(-c3ccccc3)cs2)nnc1SCC(N)=O,-20.0
COC(=O)Nc1nc2ccc(-c3n[nH]c(=O)c4ccccc34)cc2[nH]1,-102.5*
O=C(NCCNc1ccc(Cl)cc1[N+](=O)[O-])c1cccnc1,-5.0
COc1nn(CC(=O)Nc2nc3c(s2)CCCCCC3)c(=O)c2ccccc12,-85.6*
COc1cc(C)ccc1-c1c(-c2ccccc2)ncn1C(C)Cc1cnccn1 (centres undefined),-4.2
Cc1ccc2c(C)c(C(=O)N3CCNCC3C(=O)N3CCOCC3)oc2c1 (centres undefined),-18.1
CC(C)c1noc(-c2cc(=O)n(CC(=O)Nc3ccccc3F)c3ccccc23)n1,-5.6
